One experiment relates to WNK1. Conditions: concentration: 1 μM,replicates: in singlicate; n = 1.
The subject of the next experiment is WNK2. The conditions noted are these: concentration: 1 μM,replicates: in singlicate; n = 1.
In another experiment the test system is WNK3. The conditions noted are these: concentration: 1 μM,replicates: in singlicate; n = 1.
Another experiment relates to WNK4. Conditions: concentration: 1 μM,replicates: in singlicate; n = 1.
Another experiment concerns T1, YANK1.
T1 construct: gene STK32A
The conditions noted are these: concentration: 1 μM,replicates: in singlicate; n = 1.

The next experiment deals with T2, YANK2.
T2 construct: gene STK32B
Conditions: concentration: 1 μM,replicates: in singlicate; n = 1.

The subject of the next experiment is T3, YANK3.
T3 construct: gene STK32C
Conditions: concentration: 1 μM,replicates: in singlicate; n = 1.

Another experiment has as its system T4, YES.
T4 construct: gene YES1
Conditions: concentration: 1 μM,replicates: in singlicate; n = 1.

Another experiment concerns T5, YSK1.
T5 construct: gene STK25
Conditions: concentration: 1 μM,replicates: in singlicate; n = 1.

The test system of the next experiment is T6, YSK4.
T6 construct: gene MAP3K19
The conditions noted are these: concentration: 1 μM,replicates: in singlicate; n = 1.

Another experiment has as its system ZAK. The conditions noted are these: concentration: 1 μM,replicates: in singlicate; n = 1.
For a further experiment, the system named is ZAP70. Conditions: concentration: 1 μM,replicates: in singlicate; n = 1.
In the next experiment the test system is T7, p38-alpha.
T7 construct: gene MAPK14
Conditions: n = 1.

For a further experiment, the system named is T8, p38-beta.
T8 construct: gene MAPK11
Conditions: concentration: 1 μM,replicates: in singlicate; n = 1.

A further experiment concerns p38-delta. Conditions: concentration: 1 μM,replicates: in singlicate; n = 1.
Another experiment concerns T9, p38-gamma.
T9 construct: gene MAPK12
The conditions noted are these: concentration: 1 μM,replicates: in singlicate; n = 1.

Where [1] appears, read: concentration: 1 μM,replicates: in singlicate.

Like-named read-outs stand apart in the source and are kept apart here.

The values below come from article PMC5540273 (PLoS ONE, 2017).
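Further: KINOMEscan kinase panel screen.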

As for `Cc1cc2cn[nH]c2cc1-c1cccc2c(N)c(C(N)=O)nnc12`, the “%Inh” value was found to be 21% in the experiment with WNK1; 3% in the experiment on WNK2; 23% with WNK3; 11% in the experiment with WNK4; 26% in the experiment on YANK1; 0% with YANK2. For the same compound, the “%Inh” value with YANK3 is 0%; with YES, 0%; in the experiment on YSK1, 0%; in the experiment with YSK4, 71%; in the experiment with ZAK, 21%; in the experiment on ZAP70 it was 32%. For the same compound, the “%Inh” value is reported as 0% in the experiment with p38-alpha (setting [1]), 2% in the experiment with p38-beta, 0% in the experiment with p38-delta and 52% in the experiment with p38-gamma.
On to `Cl.Oc1cc(-c2nc(-c3ccccc3)[nH]c2-c2ccncc2)ccc1Cl` [SB-386023], for which the “%Inh” value with WNK1 was 0%; with WNK2 it was 0%; in the experiment on WNK3, 0%; with WNK4, 38%; with YANK1 it was 0%; in the experiment on YANK2 it was 26%. Moreover, the “%Inh” value in the experiment with YANK3 is 0%; in the experiment on YES it was 31%; in the experiment on YSK1 it was 0%; in the experiment with YSK4, 0%; in the experiment on ZAK it was 25%; in the experiment on ZAP70, 15%. In addition, the “%Inh” value in the experiment on p38-alpha (1 µM) is recorded as 85%; in the experiment with p38-beta, 26%; with p38-delta it was 0%; in the experiment on p38-gamma it was 36%.
`Cl.Cl.NC[C@H](Cc1ccc(C(F)(F)F)cc1)NC(=O)c1cc(Br)c(-c2ccnc3[nH]ccc23)s1` [GSK1487252]: the “%Inh” value is on record as 10% in the experiment on WNK1; 0% in the experiment on WNK2; 13% in the experiment with WNK3; 39% in the experiment with WNK4; 56% in the experiment on YANK1; 69% with YANK2. Besides, the “%Inh” value with YANK3 was determined as 13%; with YES, 19%; with YSK1, 30%; in the experiment on YSK4, 88%; in the experiment with ZAK, 0%; in the experiment with ZAP70, 0%. Besides, the “%Inh” value in the experiment with p38-alpha (setting [1]) is reported as 0%; with p38-beta, 0%; in the experiment on p38-delta, 12%; in the experiment with p38-gamma, 38%.
Consider `Cc1n[nH]c2ccc(-c3cc(OC[C@@H](N)Cc4ccccc4)cnc3-c3ccoc3)cc12.O=C(O)C(F)(F)F.O=C(O)C(F)(F)F` [GSK507358], for which the “%Inh” value in the experiment with WNK1 is 8%; in the experiment with WNK2, 11%; in the experiment on WNK3 it was 0%; with WNK4, 6%; in the experiment with YANK1, 72%; in the experiment with YANK2, 90.5%. Moreover, the “%Inh” value is recorded as 47% with YANK3; 22% with YES; 22% in the experiment on YSK1; 99.8% with YSK4; 0% in the experiment with ZAK; 0% with ZAP70. For the same compound, the “%Inh” value is reported as 0% in the experiment on p38-beta, 50% in the experiment with p38-delta and 33% in the experiment with p38-gamma.
In the case of `C[C@@H]1CCN(C(=O)CC#N)C[C@@H]1N(C)c1ncnc2[nH]ccc12`, the “%Inh” value in the experiment with WNK1, in the experiment with WNK2, in the experiment with WNK3, with WNK4, in the experiment on YANK2 and in the experiment on YANK3 was 0% throughout. Besides, the “%Inh” value in the experiment on YES was 0%; in the experiment with YSK1 it was 0%; in the experiment on YSK4 it was 8%; in the experiment with ZAK, 0%; in the experiment on ZAP70, 0%; with p38-alpha (setting [1]), 1%. Moreover, the “%Inh” value in the experiment with p38-beta worked out at 13%.
`C[C@H]1Oc2cc(cnc2N)-c2c(nn(C)c2C#N)CN(C)C(=O)c2ccc(F)cc21`: the “%Inh” value is reported as 0% with WNK1; 2% in the experiment with WNK2; 0% with WNK3; 0% with WNK4; 0% in the experiment with YANK1; 12% in the experiment on YANK2. The “%Inh” value with YANK3 is 3%; in the experiment with YES, 2%; with YSK1 it was 0%; with YSK4 it was 0%; in the experiment on ZAK, 0%; in the experiment with ZAP70, 0%. The “%Inh” value came out at 9% with p38-alpha (setting [1]), 18% in the experiment on p38-beta, 0% in the experiment on p38-delta and 5% in the experiment on p38-gamma.
`CN(C)CC(O)COc1ccc(Nc2nccc(-c3cnn4nc(N5CCOCC5)ccc34)n2)cc1` (centres unmarked) [GW767488]: the “%Inh” value in the experiment with WNK1 is listed as 18%; with WNK2, 0%; with WNK3, 18%; with WNK4, 0%; in the experiment with YANK1 it was 29%; in the experiment with YANK2, 0%. In addition, the “%Inh” value stood at 0% in the experiment on YANK3; 0% in the experiment on YES; 17% in the experiment on YSK1; 90% in the experiment on YSK4; 14% in the experiment with ZAK; 36% in the experiment on ZAP70. In addition, the “%Inh” value is given as 6% in the experiment on p38-alpha (setting [1]), 23% with p38-beta, 38% in the experiment on p38-delta and 73% in the experiment on p38-gamma.
Turning to `CNC(=O)c1ccccc1Sc1ccc2c(/C=C/c3ccccn3)n[nH]c2c1`, the “%Inh” value was found to be 0% with WNK1; 11% in the experiment with WNK2; 0% with WNK3; 0% in the experiment on WNK4; 19% with YANK1; 0% in the experiment on YANK2. In addition, the “%Inh” value is 0% in the experiment on YANK3; 0% in the experiment on YES; 0% with YSK1; 78% in the experiment on YSK4; 53% in the experiment with ZAK; 0% in the experiment on ZAP70. Further, the “%Inh” value in the experiment with p38-alpha (setting [1]) came out at 5%; in the experiment on p38-beta it was 15%; in the experiment with p38-delta, 10%; in the experiment with p38-gamma it was 25%.
Turning to `Cl.Cl.Nc1nc(-c2ccc3c(N)n[nH]c3c2)cc(N2CCCC(NC(=O)c3ccccc3)C2)n1` (centres unmarked) [GSK2286775], the “%Inh” value is 37% with WNK1; 10% with WNK2; 19% in the experiment on WNK3; 0% in the experiment with WNK4; 0% in the experiment on YANK1; 0% in the experiment with YANK2. Also, the “%Inh” value in the experiment on YANK3 worked out at 0%; with YES, 14%; in the experiment on YSK1, 22%; in the experiment on YSK4 it was 36%; with ZAK, 100%; in the experiment with ZAP70, 0%. The “%Inh” value is reported as 0% with p38-alpha (setting [1]), 0% in the experiment with p38-beta, 21% in the experiment on p38-delta and 21% with p38-gamma.
As to `Cc1ccc2c(-c3ccncc3)c(-c3ccc(F)cc3)nn2c1.Cl` [GW461484], the “%Inh” value in the experiment on WNK1 was 0%; in the experiment with WNK2, 0%; in the experiment with WNK3, 26%; in the experiment with WNK4 it was 22%; in the experiment on YANK1, 31%; in the experiment with YANK2, 15%. Also, the “%Inh” value in the experiment with YANK3 is 12%; in the experiment on YES, 0%; in the experiment on YSK1, 7%; in the experiment on YSK4 it was 0%; in the experiment with ZAK, 14%; in the experiment with ZAP70, 0%. Also, the “%Inh” value in the experiment with p38-alpha (setting [1]) was determined as 99.9%; with p38-beta, 39%; with p38-delta it was 13%; with p38-gamma it was 12%.
For the compound `O=C(NCCCN1CCOC1=O)c1cnc(NCc2cc(Cl)ccc2Cl)nc1NC1CCCC1`, the “%Inh” value with WNK1 is recorded as 0%; in the experiment on WNK2 it was 0%; with WNK3, 0%; in the experiment with WNK4, 18%; in the experiment on YANK1, 0%; with YANK2 it was 0%. For the same compound, the “%Inh” value in the experiment on YANK3 is on record as 2%; with YES it was 31%; in the experiment on YSK1 it was 0%; in the experiment on YSK4, 11%; in the experiment on ZAK, 10%; in the experiment with ZAP70 it was 0%. In addition, the “%Inh” value in the experiment with p38-alpha (setting [1]) turned out to be 9%; with p38-beta, 0%; in the experiment on p38-delta, 44%; in the experiment with p38-gamma it was 1%.
Consider `CC(C)N1C(=O)Cc2cc(Nc3ncc(C(F)(F)F)c(NCc4cccc(S(C)(=O)=O)c4)n3)ccc21`, for which the “%Inh” value came out at 0% in the experiment with WNK1; 1% in the experiment on WNK2; 0% with WNK3; 23% in the experiment on WNK4; 6% in the experiment with YANK1; 0% with YANK2. Moreover, the “%Inh” value in the experiment on YANK3 is given as 0%; with YES, 9%; in the experiment on YSK1 it was 0%; in the experiment on YSK4, 99.8%; in the experiment on ZAK it was 0%; with ZAP70, 62%. Also, the “%Inh” value in the experiment on p38-alpha (setting [1]) is 96.4%; with p38-beta it was 2%; in the experiment with p38-delta, 0%; in the experiment with p38-gamma it was 0%.
As to `Cc1occc1-c1nc(N)c(OC[C@@H](N)Cc2c[nH]c3ccccc23)cc1-c1cc2c(C)n[nH]c2cn1` [GSK1660450], the “%Inh” value with WNK1 was 0%; in the experiment with WNK2 it was 5%; in the experiment with WNK3, 0%; in the experiment on WNK4, 0%; in the experiment on YANK1 it was 96.6%; with YANK2, 95.2%. Further, the “%Inh” value with YANK3 came out at 93.1%; in the experiment on YES, 40%; with YSK1, 57%; in the experiment on YSK4, 99.7%; with ZAK, 31%; in the experiment on ZAP70, 0%. Further, the “%Inh” value in the experiment on p38-beta was determined as 0%; in the experiment on p38-delta, 22%; with p38-gamma, 24%.
In the case of `C[C@@H](Oc1cc(-c2cnn(C3CCNCC3)c2)cnc1N)c1c(Cl)ccc(F)c1Cl`, the “%Inh” value with WNK1 worked out at 11%; in the experiment on WNK2, 46%; with WNK3, 0%; with WNK4 it was 8%; in the experiment on YANK1 it was 6%; in the experiment with YANK2, 0%. The “%Inh” value in the experiment on YANK3 is 0%; with YES, 17%; in the experiment on YSK1 it was 0%; in the experiment with YSK4, 72%; with ZAK it was 4%; in the experiment on ZAP70, 10%. In addition, the figures for the “%Inh” value with p38-alpha (setting [1]), with p38-beta and with p38-delta were 2%, 25% and 30%, respectively.
